According to PubChem BioAssay AID1745847 (National Center for Advancing Translational Sciences (NCATS), 2022):
Hit rate of the full screen: of about 2,100 compounds, about 670 (32%) were called active. Another 50% or so got no clear call; they are omitted. Calls follow the shape of the dose curve; as a rule, active = well fitted inhibition curve with a large enough effect; inconclusive = small, poorly fitted or top-dose-only effect; inactive = no such curve, though single readings can be large or run the other way. This is one part of the list.

Test: CMV-Luciferase Counterscreen for Inhibitors of ATXN expression; also: nearly all actives have a fitted effect of over 55% in size
Settings: HEK-293 CMV-luciferase reporter, luminescence, 24 h; series mostly up to 57.5 µM
% is scaled to controls: 0 for no effect and ±100 for the full control effect; potency is read from the fitted curve at half-maximal effect.

SMILES | Potency | activity change, negative = inhibition
COc1ccc(CC2C(=O)NC(C)C(=O)N(C)C3Cc4ccc(cc4)Oc4cc(ccc4O)CC(C(=O)NC(C)C(=O)NC(C)C(=O)N2C)N(C)C3=O)cc1 (stereo not drawn) | 0.891 µM (active) | 
Cc1ccc(C(C)C)c(OCc2ccc(C(=O)N/N=C/c3ccc(O)cc3O)cc2)c1 | 2.51 µM (active) | 
O=C(NCc1ccccc1)C1=C[C@@H](c2csc3ccccc23)C[C@@H](OCCCCO)O1 | 3.55 µM (active) | 
CCCc1nc(NC2CCCCC2)c(C#N)c2c1COC(C)(C)C2 |  | -15.4% [at 11.4 µM] (inactive)
Cc1nc2cc(NC(=O)CSc3nc4c(C)cccc4cc3C#N)ccc2s1 | inactive | 
COc1ccc(C(=O)NC(=S)NNC(=O)c2c(-c3ccccc3)noc2C)cc1OC | 10 µM (active) | 
O=C(N/N=C/c1ccccc1O)c1cccc(C(F)(F)F)c1 | 0.501 µM (active) | 
COc1ccc(O)c(/C=N/NC(=O)c2ccc(CSc3nc(C)cc(C)n3)cc2)c1 | 2.82 µM (active) | 
Oc1[nH]c2ccc(Br)cc2c1N=NC(=S)N1CCOCC1 |  | 43.7% [at 11.4 µM] (inactive)
O=C(c1ccc(-c2nnc(Nc3cccc(Cl)c3)c3ccccc23)cc1)N1C[C@H]2C[C@H](C1)c1cccc(=O)n1C2 |  | 46% [at 11.4 µM] (inactive)
COC(=O)c1c(NC(=O)/C=C/C(=O)O)sc(C)c1-c1ccc(C(C)C)cc1 | 14.1 µM (active) | 
NC(c1ccccc1)c1csc(NC(=O)Nc2ccccc2Oc2ccccc2)n1 (stereo not drawn) |  | -22.9% [at 11.4 µM] (inactive)
O=C(Nc1ccc(N2CCN(C(=O)c3ccco3)CC2)c(Cl)c1)c1cccs1 | 20 µM (active) | 
Cn1nccc1C(=O)N1CCCC(C(=O)c2cccc3ccccc23)C1 (stereo not drawn) | inactive | 
COc1ccc(-c2nc(NC(=O)C3CC(=O)N(c4ccc5c(c4)OCCO5)C3)sc2C)cc1 (stereo not drawn) | 10 µM (active) | 
Cc1ccccc1NC(=O)Nc1nc(C(N)C2CCCCC2)cs1 (stereo not drawn) | inactive | 
CC(NC(=O)Nc1cccc([N+](=O)[O-])c1)(C(F)(F)F)C(F)(F)F | 17.8 µM (active) | 
S=C(Nc1ccccc1)Nc1ccc(OCc2ccc(Cl)cc2Cl)cc1 | 3.55 µM (active) | 
C[C@@H]1C[C@@H]2O[C@H]2/C=C\C=C\C(=O)Cc2c(Cl)c(O)cc(O)c2C(=O)O1 |  | 25.3% [at 11.4 µM] (inactive)
COc1ccc(-c2noc(CCCC(=O)NC3CCCC3)n2)cc1 | 7.94 µM (active) | 
CCCCn1c(=N)n(CCOc2ccc(C)cc2)c2ccccc21 | 10 µM (active) | 
CCOc1ccccc1NC(=O)N1CCC(c2nc3ccccc3[nH]2)CC1 |  | 28.9% [at 11.4 µM] (inactive)

SMILES | Potency | activity change, negative = inhibition
CS(=O)(=O)Nc1cccc(NC(=O)c2cccc3c(-c4cccc(C(N)=O)c4)coc23)c1 | inactive | 
CC(C)(C)c1ccc(OCCn2nc(C(=O)O)c3ccccc3c2=O)cc1 | inactive | 
O=C(CSc1n[nH]c(-c2ccccn2)n1)Nc1ccc(F)cc1 | 8.91 µM (active) | 
COc1ccccc1/C=C\C(=O)NCC(=O)N/N=C/c1cccc(OC)c1O | 12.6 µM (active) | 
CCOC(=O)C(=CNc1ccc2c(c1)nnn2-c1ccc(Cl)cc1)C(=O)OCC | inactive | 
O=C(CCc1ccccc1)N/N=C/c1cc(Br)ccc1O | 0.891 µM (active) | 
COc1ccc(-c2csc(NC(=O)C3CCN(c4ncnc5sc(C)c(C)c45)CC3)n2)cc1OC | 3.55 µM (active) | 
COc1ccc(/C=C2\SC(=S)N(CCCC(=O)NNC(=O)c3ccccc3O)C2=O)cc1 | 3.98 µM (active) | 
CCN(CC)CCn1c2ccccc2c2cnc(N)c(C#N)c21 |  | -22.5% [at 11.4 µM] (inactive)
CCN(Cc1ccccc1)S(=O)(=O)c1ccc(C(=O)Nc2nnc(C3CC3)o2)cc1 | 2.24 µM (active) | 
CCn1cc(C(=O)NCc2cccc(F)c2)c(=O)c2cc(F)c(N3CCN(C(=O)c4ccco4)CC3)cc21 | 15.8 µM (active) | 
O=C(CN1C(=O)c2ccccc2S1(=O)=O)c1ccc(O)c(O)c1 | 0.794 µM (active) | 
OCCN(Cc1ccccc1)CC(O)COc1ccc(-c2ccccc2)cc1 (stereo not drawn) | inactive | 
c1ccc(COc2ncnc3c2ncn3CCCN2CCN(Cc3cccc4ccccc34)CC2)cc1 | 14.1 µM (active) | 
COc1ccc(-n2c(-c3ccc(Cl)cc3)c[n+]3c2CCCCC3)cc1 | 12.6 µM (active) | 
CN(C)CCNc1cccc2sc3ccc(O)cc3c(=O)c12 | 14.1 µM (active) | 
Nc1c2ccccc2nc2ccccc12 | 4.47 µM (active) | 
O=C(CSc1n[nH]c(-c2ccccn2)n1)Nc1ccc(Cl)cc1 | 0.794 µM (active) | 
O=C(/C=C/Nc1ccc(S(=O)(=O)Nc2ncccn2)cc1)c1ccc(Cl)c(Cl)c1 | inactive | 
CC(=O)NC(c1ccco1)c1ccc2cccnc2c1O (stereo not drawn) | 1.58 µM (active) | 
NS(=O)(=O)c1ccc(N2N=C(c3ccccc3)CC2c2cccc(Br)c2)cc1 (stereo not drawn) | 17.8 µM (active) | 
Cn1c(SCC(=O)N/N=C/c2ccc([N+](=O)[O-])s2)nnc1-c1ccccc1 | 22.4 µM (active) | 

SMILES | Potency | activity change, negative = inhibition
O=c1cnnc(N/N=C/c2ccccn2)[nH]1 | 1.41 µM (active) | 
Cc1cc2oc3ccc(NCCC4CCCN4C)cc3c(=O)c2cc1C (stereo not drawn) | inactive | 
Cc1cc(N/N=C\c2ccc(Br)cc2)nc(-n2nc(C)cc2C)n1 | inactive | 
COC(/C(=N/O)c1ccc(Cl)cc1)c1ccccc1 (stereo not drawn) | inactive | 
CCN(CC)CCNc1ccnc2cc(Cl)ccc12 |  | -15.4% [at 11.4 µM] (inactive)
Cc1ccc(C2CC(=O)Nc3c2ccc2ccccc32)cc1[N+](=O)[O-] (stereo not drawn) | 17.8 µM (active) | 
O=C(COc1ccc(Br)cc1CO)Nc1ccc(S(=O)(=O)N2CCCCC2)cc1 | 17.8 µM (active) | 
O=[N+]([O-])c1ccc(C[n+]2cccc3ccc4cccnc4c32)cc1 | 3.16 µM (active) | 
OCCN1CCN(C(=S)c2ccc(-c3ccccc3)cc2)CC1 | 2.51 µM (active) | 
NC(Cc1ccc(C(F)(F)F)cc1)c1csc(Nc2ccc(C(=O)NCc3ccco3)cn2)n1 (stereo not drawn) |  | -23.4% [at 11.4 µM] (inactive)
CCOP(=O)(OCC)C(Cc1ccccc1)N=C(c1ccccc1)c1ccccc1 (stereo not drawn) | 22.4 µM (active) | 
CCC(C)n1cnc2c(c1=O)c1nc3ccccc3nc1n2-c1ccc2c(c1)OCCO2 (stereo not drawn) | inactive | 
Oc1cccc(C(Nc2nccs2)c2ccc3cccnc3c2O)c1 (stereo not drawn) | 2.82 µM (active) | 
Cc1cc(Oc2ccc(Cl)cc2)nc(-c2ccccn2)n1 | inactive | 
Nc1nc(NCCCN2CCOCC2)nc(Nc2ccccc2F)c1[N+](=O)[O-] | inactive | 
CSc1sc(-c2nnc(SCC(=O)Nc3ccc(Cl)cc3)n2C)c2c1C=CCC2 |  | -19.8% [at 11.4 µM] (inactive)
Cc1cc2nc(-c3nnnn3Cc3ccccc3)c(=O)[nH]c2cc1C |  | -9.85% [at 11.4 µM] (inactive)
NC(=S)N1OC[C@@H]2COc3ccc4ccccc4c3[C@@H]21 | inactive | 
Cc1cccc(N(CC(O)CON=C2c3ccccc3-c3ccccc32)S(C)(=O)=O)c1 (stereo not drawn) | 25.1 µM (active) | 
CN(C)CCCN(C(=O)c1ccc(S(=O)(=O)N(C)Cc2ccccc2)cc1)c1nc2c(F)cccc2s1 | inactive | 
O=C(N/N=C/c1ccc(O)cc1O)c1ccc(NC(=O)C2CCCCC2)cc1 | 12.6 µM (active) | 
OC1(c2ccc(Cl)cc2)CCN(Cc2c[nH]c3ccccc23)CC1 |  | -23.5% [at 11.4 µM] (inactive)

SMILES | Potency | activity change, negative = inhibition
S=C(NCc1cccnc1)Nc1ccc(Oc2ccc(Cl)cc2)cc1 | 10 µM (active) | 
O=c1c2c(nc3c(-c4cccc(Br)c4)c[nH]n13)CCCC2 | 3.55 µM (active) | 
Cc1ccc(S(=O)(=O)N2CCc3ccccc3CC2)cc1 | 0.794 µM (active) | 
Cn1nnnc1Sc1ncnc2scc(-c3cccc(S(C)(=O)=O)c3)c12 | 14.1 µM (active) | 
CN(Cc1cnc2nc(N)nc(N)c2n1)c1ccc(C(=O)N[C@@H](CCC(=O)O)C(=O)O)cc1 | 0.0063 µM (active) | 
CCc1ccc(-n2cc(-c3ccc(F)cc3)[n+]3c2SCCC3)cc1 | 17.8 µM (active) | 
O=C(Nc1ccc(Cl)c(Cl)c1)c1cccc(S(=O)(=O)NCc2cccnc2)c1 | 1.58 µM (active) | 
Cc1ccc(/C=C2\SC(=S)N(CCCC(=O)Nc3ccc(O)cc3)C2=O)cc1 | 3.16 µM (active) | 
O=C(Nc1cccc(C(F)(F)F)c1)N1CCC(c2nc(-c3ccc(F)cc3)no2)CC1 | 11.2 µM (active) | 
COc1cccc(/C=N/NC(=O)Cn2nc(C)c([N+](=O)[O-])c2C)c1O | 8.91 µM (active) | 
CC(C)C[C@H](NC(=O)c1[nH]cnc1C(=O)Nc1ccc(CNC(=O)OC(C)(C)C)cc1)C(=O)OCc1ccccc1 |  | -24.4% [at 11.4 µM] (inactive)
CCCCOc1ccc(NC2=NC3(CCCC3)N=C(N)N2)cc1 | inactive | 
C=CCOC(=O)C1=C[C@@H](c2ccc3c(c2)OCO3)C[C@@H](OCCCCO)O1 | inactive | 
CCc1nc2ccccc2c(C(=O)OCC(=O)Nc2cccc(S(=O)(=O)NC3=NCCCCC3)c2)c1C | 14.1 µM (active) | 
COc1ccc(NS(=O)(=O)c2ccc(C(=O)Nc3c(C)n(C)n(-c4ccccc4)c3=O)cc2)cc1 |  | 0.165% [at 11.4 µM] (inactive)
Clc1ccc2c(NCc3ccccc3)ccnc2c1 | 8.91 µM (active) | 
CCC(=O)NC(c1cc(Cl)c2cccnc2c1O)C(C)C (stereo not drawn) | 3.98 µM (active) | 
COc1ccc(CC(=O)N/N=C(\C)c2ccccn2)cc1 | 8.91 µM (active) | 
CCOc1ccc(NC(=O)Nc2nnc(CC(=O)NCc3ccccc3)s2)cc1 | inactive | 
CCCCNCCCOc1cccc(Cl)c1Cl | inactive | 
CN(C)S(=O)(=O)c1cccc(N2C(=O)CC3(CCCCC3)CC2=O)c1 |  | -19.6% [at 11.4 µM] (inactive)
COc1cc2c3nnc(-c4ccc(F)cc4)c-3cn(Cc3ccc(F)cc3)c2cc1OC |  | -11.8% [at 11.4 µM] (inactive)
